Bioassay records: PubChem, National Center for Advancing Translational Sciences (NCATS)
Rows were chosen to be rich in hits. Some 3.2% of all compounds tested hit in one or more screens of this group.
Tau filament bind = qHTS Assay for Tau Filament Binding | Microtubule-associated protein tau (Homo sapiens), P10636 | recombinant tau filaments, thioflavin S fluorescence, 15 h; filaments grown with octadecylsulfate alongside compound | hit rate 2% among 71,000 | Potency, µM (titrated, usually from 57.1 µM);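 note: actives lower thioflavin S fluorescence by blocking filaments or displacing dye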
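Quantitative HTS: thioflavine S signal from ODS-induced tau filaments, excited at 450 nm, emission 510 nm. Conditions: 1 uM tau, 30 uM ODS, 15 h at 37 C, pH 7.4.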
p53ts 39C kill = qHTS Screen for Compounds that Selectively Target Cancer Cells with p53 Mutations: Cytotoxicity of p53ts Cells at the Nonpermissive Temperature; H1299-p53A138V viability at 39C, ATP luminescence, 24 h; Potency, µM (series often up to 46.1 µM), most hits filed as cytotoxic; hit rate 1.5% among 130,000; AID 902, 2007; note: nearly all actives have a fitted effect of over 55% in size
Pol III holo inh = qHTS Assay for Inhibitors of DNA Polymerase III Holoenzyme System; hit rate 0.25% among 71,000; AID 603, 2007; Potency, µM (highest dose often 57.1 µM); reconstituted DNA polymerase III holoenzyme replication, biochemical
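Reconstituted *E. coli* holoenzyme (0.35 nM Pol III, 1 nM beta, 154 nM SSB, 2 nM primase) was preincubated with compound for 15 min at RT. Synthesis on 1.4 nM ssM13Gori ran 35 min, then was stopped with PicoGreen/EDTA and read as dsDNA fluorescence.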
ERK AVP inh = qHTS Assay for Inhibitors of the ERK Signaling Pathway using a Homogeneous Screening Assay | hit rate 0.99% among 72,000 | AID 995, 2007 | Potency, µM (series often up to 57.5 µM), most hits filed as inhibitors | HEK293-V1b, vasopressin-stimulated pERK AlphaScreen; note: nearly all actives have a fitted effect of over 55% in size
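V1b-HEK293 cells; cpd 30 min 37C; 25 nM vasopressin 5 min; lyse 10 min; AlphaScreen beads 5 hr RT. Normalized to DMSO basal and 25 nM vasopressin; AC50 by Hill fit.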
p53ts 32C tox = qHTS Screen for Compounds that Selectively Target Cancer Cells with p53 Mutations: Cytotoxicity of p53ts Cells at the Permissive Temperature | H1299-p53A138V at 32C, ATP luminescence viability, 24 h | AID 924, 2007 | Potency, µM (doses to about 46.1 µM), most hits filed as cytotoxic | hit rate 0.93% among 130,000; note: nearly all actives have a fitted effect of over 55% in size
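ATP-content luminescence (ATPlite) read-out after 24 h compound exposure at 32C in H1299-p53A138V cells (600/well). Tested up to 46 uM. Normalized to DMSO (0%) and 100 uM tamoxifen (100% killing); Hill-fit AC50.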
YjeE inh = qHTS Assay for Inhibitors of YjeE | tRNA threonylcarbamoyladenosine biosynthesis protein TsaE (Escherichia coli (strain … | purified YjeE enzyme, qHTS inhibition assay | Potency, µM | hit rate 0.05% among 71,000 | AID 605, 2007
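Fluorescence polarization of a BODIPY Texas Red–ADP probe (2 uM) bound to purified YjeE (10 uM) was read after 15 min room-temperature incubation with compounds. Loss of polarization marks inhibitors; ADP serves as titrated control.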
Numbers stand for hits; 0 = inactive; ? = inconclusive; - = not tested or not shown; [ ] = remark or other dose. Calls come from the whole dose curve; as a rule, active = well fitted curve in the direction sought with a large enough effect; inconclusive = small, poorly fitted or top-dose-only effect, or another doubt; inactive = no such curve, though single readings can be large; an effect the other way counts as inactive or inconclusive.

SMILES	Tau filament bind	p53ts 39C kill	Pol III holo inh	ERK AVP inh	p53ts 32C tox	YjeE inh
CCCn1c(=O)c2sccc2n2c(CCCC(=O)Nc3ccc(Oc4ccccc4)cc3)nnc12	-	0	-	-	0	-
CO/N=C(\C)CCN1CCCc2nc(C)c(C)cc21	-	0[9.22 µM]	-	0[11.5 µM]	0[9.22 µM]	-
CC1CCN(C(=O)c2ccc(NC(=O)c3nsc4ccccc34)cc2)CC1	-	?	-	-	0	-
Cc1ccccc1Nc1c(-c2ccc(N3CCOCC3)cc2)nc2ccccn12	-	1µM	-	-	1µM	-
CCOC(=O)C1=C(CS(=O)(=O)c2ccc(C)cc2)NC(=O)NC1c1ccc(C(C)C)cc1 (stereo not given)	-	?	-	-	0	-
Cc1ccc2cc3cc(C(=O)N4CCCCC4C)oc3nc2c1 (stereo not given)	0	?	0	0	12.6µM	0
N#CC(C(=O)NCCc1ccccc1)c1nc2ccccc2nc1N1CCOCC1 (stereo not given)	2.51µM	0	0	?	0	0
O=C1c2ccccc2C(=O)C12Cc1ccccc1N1CCN(c3ccccc3)CC12 (stereo not given)	10µM	0	0	0	0	0
COc1cc(C2c3c(oc4cc(C)c(C)cc4c3=O)C(=O)N2c2cc(C)ccn2)ccc1O (stereo not given)	5.01µM	0	0	0	0	0
CCCCCCc1ccc(-c2ncc(N)cn2)cc1	25.1µM	0	0	0	0	0
Cn1c(Cl)nc2ccccc21	0	0	0	0	0	0
CC(=O)CCc1oc2ccc(NC(C)=O)cc2c1-c1ccc(C)o1	0	0	0	32µM	0	0
CCOc1ccc(CN2C(=O)c3ccccc3Sc3ccc(C(=O)NCc4ccco4)cc32)cc1	-	0	-	-	0	-
COc1ccc(-n2nc(C(=O)N(C)c3cc(Cl)ccc3OC)c3c4ccccc4n(C)c3c2=O)cc1	-	0	-	-	0	-
COc1ccc(-c2cc(C(F)(F)F)nc(SCCC(=O)Nc3ccccc3F)n2)cc1	-	0	-	-	0	-
Cc1ccccc1-c1noc(-c2nnn(-c3ccccc3C)c2N)n1	-	0	-	-	0	-
Cc1ccc2c(c1)c(C)c(C)n2CC(O)CN1CCOCC1 (stereo not given)	0	0	0	0	0	0
C=CC1=C(C)C2=Cc3c(C=C)c(C)c4[n]3[Sn+2][n]3c(c(C)c(CCC(=O)O)c3=CC3=NC(=C4)C(C)=C3CCC(=O)O)=CC1=N2	?	0	40µM	0	0	79µM
Oc1ccccc1NCC(O)Cn1ccc2ccccc21 (stereo not given)	13µM	?	0	0	?	0
Cc1ccc(S(=O)(=O)NCCc2csc(-c3cccc(F)c3)n2)cc1	-	16µM	-	-	0	-
CC(C)N(C(=O)CSc1cn(CC(=O)N2CCCCCC2)c2ccccc12)C(C)C	-	0	-	-	0	-
COc1ccc(CNC(=O)Cn2c(=O)n3nc(-c4cccc(F)c4)nc3c3ccccc32)cc1OC	-	0	-	-	0	-
Cc1ccnc(Nc2nc3ccccc3o2)n1	0	7.9µM	0	0	5µM	0
Cc1ccccc1C(=O)Nc1ccc(Cl)cn1	0	0	0	0	0	0
CCn1c(CSc2nc3ccccc3s2)nc2ccccc21	0[11.4 µM]	0	0[11.4 µM]	39.8µM	0	0
SMILES	Tau filament bind	p53ts 39C kill	Pol III holo inh	ERK AVP inh	p53ts 32C tox	YjeE inh
COc1ccc2c(c1)N(C[C@@H](C)CN(C)C)c1ccccc1S2	10µM	0	0	0	0	0
CC1(C)[C@@H]2CC[C@@](C)(C2)[C@H]1OC(=O)c1ccccc1C(=O)O	0[11.4 µM]	0[9.22 µM]	0[11.4 µM]	0[11.5 µM]	0[9.22 µM]	0
CCOc1cc(C2c3c(oc4ccccc4c3=O)C(=O)N2c2ccccn2)ccc1O (stereo not given)	-	0	-	-	0	-
Cc1c(NC(=O)c2ccc(-c3cccc([N+](=O)[O-])c3)o2)cccc1-c1nc2cc(Cl)ccc2o1	-	0	-	-	0	-
Cc1ccc(C(=O)CC2(O)C(=O)N(CCc3ccccc3)c3ccc(Cl)cc32)cc1 (stereo not given)	-	16µM	-	-	?	-
Cc1noc(C)c1C(=O)Nc1c(F)cc(F)cc1Br	0	0	0	0	0	0
O=C(Nc1ccc(-c2cn3ccsc3n2)cc1)C1CC1	0	5µM	0	0	6.3µM	0
CC(C)=CCC/C(C)=C/C=C/C1=CC2(C)CC1(C)C(/C=C(\C)CCC=C(C)C)CC2=O (stereo not given)	-	0[9.22 µM]	-	0[11.5 µM]	0[9.22 µM]	-
Cn1nnnc1SCc1ccc(C(=O)Nc2nccs2)cc1	2.5µM	5µM	0	0	?	0
O=C(NCCc1ccccc1)c1ccc(CSc2nc3ccncc3n2Cc2cccc(F)c2)cc1	-	0	-	-	0	-
COc1cc(/C=C\C(=O)N2CCC=CC2=O)cc(OC)c1OC	0	6.3µM	0	0	6.3µM	0
COc1cccc(Nc2ncc3ncc(=O)n(CCC#N)c3n2)c1	0	0	0	?	0	0
Cc1ccc(-c2cc(-c3ccc4c(c3)OCO4)c(C#N)c(N)n2)o1	13µM	0	0	0	0	0
Cc1ccc(C)c(N2CCN(C(=O)CN3C(=O)CSc4c3c(C)nn4-c3ccccc3)CC2)c1	-	0	-	-	0	-
O=C(CCN1C(=O)c2ccccc2C1=O)Nc1ccc(-c2cn3ccsc3n2)cc1	0	?	0	0	0	0
